About 83,000 compounds went through this panel and 20% of them were active in at least one assay; those are over-represented in the sample as a whole.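 Growth was measured after 48 h exposure to one concentration of compound in 96-well plates. Values under 10 count as active.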 Values without a mark were called inactive. Activity calls are given as the source filed them.

For the test, the system named is HL-60(TB) leukemia. As to the kind of experiment: NCI-60 one-dose screen, 48 h (100 = growth as untreated, 0 = no growth, -100 = all killed). The settings on record: 10 µM unless noted.
`CC(C)OCCCNCC(=O)Nc1ccc(S(=O)(=O)c2ccc(NC(=O)CNCCCOC(C)C)cc2)cc1`: the growth is 82.1%.
As to `Ic1ccc(Nc2nc3nonc3nc2Nc2ccc(I)cc2)cc1`, the growth is -50.2% (active).
Turning to `CCCCCCCCCCCCCCCCOC(=O)c1c(C)[nH]c(/C=C2\N=C(c3ccc[nH]3)C=C2OC)c1C`, the growth was 62.2%.
The result for `CCOC(=O)C1=C(Nc2ccc(OC)cc2)C(N)=NC1=N` reads 3.35% (active); that for `Nc1nc(N)c2c(n1)NC(c1cccc(Nc3ccnc4cc(C(F)(F)F)ccc34)c1)CC(c1ccccc1)=N2` (stereo not given), 34.8%; that for `C#CCOc1cc(/C=N/Nc2nc(-c3ccc(OC)cc3)cs2)ccc1O`, 97.6%.
For the molecule `COc1ccc(-c2nc3ccccn3c2-c2nc3ccc(Cl)cc3[nH]2)cc1`, the growth is 74.8%.
For `CN(C)S(=O)(=O)Oc1ccc(-c2sc3cc(OS(=O)(=O)N(C)C)ccc3c2C(=O)c2ccc(OCCN3CCCCC3)cc2)cc1`, the growth was 53.2%.
Regarding `COc1ccc(C2CC(c3ccc4ccccc4c3)=NN2/C=C2\SC(=S)N(NC(=O)Cc3ccccc3Nc3c(Cl)cccc3Cl)C2=O)cc1` (stereo not given), the growth was -27.4% (active).
With `CN1C(=O)C(=Cc2cn(Cc3ccccc3)c3ccc(Br)cc23)C(=O)N(C)C1=O`, the growth is 73.3%.
For `COc1ccc(NC(=O)CCl)cc1`, the growth is 69.8%.
The result for `CC(=O)Nc1nc2c(c(N)c1C#N)C(c1cccc(Cl)c1)C1=C(CCCC1=O)N2c1sc2c(c1C#N)CCCC2` (stereo not given) reads 5.89% (active); that for `O=[N+]([O-])c1ccc(Oc2cccc(C(F)(F)F)c2)c([N+](=O)[O-])c1`, 14.3%.
The result for `Oc1c(Cl)cc(Cl)cc1CNc1nccnn1` reads 115%; that for `O=C1c2cc3c(cc2-c2c1c1ccc(Cl)cc1c(=O)n2C[C@H](O)[C@@H](O)[C@H](O)CO)OCO3`, -5.75% (active); that for `O=C(Nc1ccc(I)cc1F)c1cc(F)ccc1O`, -30.7% (active).
Regarding `C/C=C/CSC(C)(C)C(=O)NC`, the growth is 98.7%.
For `Cc1c([C@H](C(Cl)Cl)[C@H](O)[C@H]2C[C@H](C)C(=O)O2)ccc2c1C(=O)[C@H]1[C@H]2C[C@@H](Br)[C@@]23O[C@@H](CO[C@H]2O)CC13C` (stereo not given in full), the growth was -16.4% (active).
For `CC(c1cc(Cl)ccc1O)c1cc(Cl)ccc1O`, the growth is 34.1%.
The result for `O=C1/C(=C/c2ccc(C(F)(F)F)cc2)COc2ccc(O)cc21` reads -36.1% (active).
`C/C=C(/C)C(=O)OC1C=C(CO)C(=O)C(OC(=O)C2(C)OC2C)C1C(C)C` (stereo not given): the growth is -24.9% (active).
Next, `C#CCOc1ccc2ncnc(Nc3cccc(NC(=O)CCl)c3)c2c1`: 63.7%; `Cc1c(C2=CCCCC2)c2ccccn2c1C(=O)c1cccc(S(=O)(=O)N2CCOCC2)c1`: 132%; `Cc1ccc(S(=O)(=O)Nc2ccccc2)cc1N`: 96%.
The result for `CC(=O)N(CCCCCCN(C(C)=O)C(C)=O)C(C)=O` reads 108% [100 µM]; that for `O=c1oc2ccc(F)cc2c(=O)n1-c1ccc(F)cc1F`, 16.7%; that for `CC(=O)OCC(OC(C)=O)C(OC(C)=O)C(OC(C)=O)C(OC(C)=O)C(/C=N/Nc1ccccc1)=N/Nc1ccccc1` (stereo not given), 59.4%.
For the molecule `Cc1ccc(S(=O)(=O)NC(=O)n2cc(-c3ccncc3)c(-c3ccc(Cl)c(O)c3)n2)cc1`, the growth was 85.1%.
For `CCCCN1C(=O)CC(SC2CC(=O)N(CCCC)C2=O)C1=O` (stereo not given), the growth is 132%.
Turning to `CN1CCN(Cc2ccc(C(=O)Nc3cncc(C#Cc4cnc(N)c5ccccc45)c3)cc2C(F)(F)F)CC1`, the growth is -71.5% (active).
As for `NC(=O)c1cc(Br)ccc1NC(=O)/C=C/c1ccccc1`, the growth is -22.9% (active).
As for `Cc1ccncc1C(=O)O`, the growth was 106%.
`NS(=O)(=O)c1ccc(NC2=C(Cl)C(=O)c3ccccc3C2=O)cc1`: the growth was 87.6%.
Consider `COc1cccc(-c2nn(-c3ccccc3)cc2-c2ccnc(NCCCNS(=O)(=O)c3ccc(C(F)(F)F)cc3)c2)c1`, for which the growth is 12.4%.
With `COc1ccc(-c2nc(-c3nc4cc(C)c(C)cc4[nH]3)cc3c2[nH]c2ccccc23)cc1`, the growth was -31.9% (active).
With `N#Cc1ccccc1-c1ccc(CN2C(=O)S/C(=C\c3ccc(Br)cc3)C2=O)cc1`, the growth was 96.2%.
As for `O=Nc1c(-c2c(O)[nH]c3ccc([N+](=O)[O-])cc23)[nH]c2ccc(O)cc12`, the growth was 3.67% (active).
For the molecule `c1ccc(Cn2cc3c(c2)-c2nc(Nc4ccccc4)ncc2CC3)cc1`, the growth was 79.4% [100 µM].
Turning to `COc1cc(-c2ccc(-c3ccc(C(=N)N)nc3)s2)cc(OC)c1OC`, the growth was -40.6% (active).
For `COc1ccc(/C=C/c2c(C(=O)/C=C/c3ccccc3)c(C)nc3ccccc23)cc1`, the growth was 6.07% (active).

(Values after PubChem BioAssay (NCI).)
